# CSC inhib = blocks cancer stem cells | inhibition, % at 7.5 µM | 1.1% of 300,000 active | cancer stem cell-like cells viability, luminescence; in the data active = inhibition above about 75%; inconclusive = no clear call, values can overlap the other calls; tested in HMLE shEcad cells
# Beta cell apopt = blocks beta cell apoptosis; INS-1E cytokine-induced death, ATP luminescence, 48 h; percent of positive-control rescue, neutral wells zero; protection from apoptosis, % (concentration not given with the values); 0.8% of 300,000 active; AID 435005;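 active = Every replicate reaches about 75%, or at least half do and their mean reaches it too, limit read from the data; inconclusive = At least half of replicates reach the limit but their mean does not; inactive = Under half of replicates reach the limit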;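 note: 0% = cytokine-treated negative control wells and 100% = positive control rescue; higher means more ATP so stronger rescue from cytokine killing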
# Calb FLC = C. albicans growth modulation with fluconazole. growth inhibition, % (concentration not given with the values). 0.57% of 300,000 active. C. albicans CaCi-2 (fluconazole-resistant clinical isolate) + fluconazole, Alamar Blue growth, 48 h;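 active = growth inhibition above about 58% in most replicates, limit read from the data, passing the limit was not always enough; inconclusive = exactly half the replicates above a set limit; inactive = most replicates below a set limit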;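 note: all wells also contain fluconazole at 8 µg/ml as a sub-toxic cotreatment; 0% = median of DMSO wells and 100% = median of geldanamycin control wells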
# Shn3 inh set2 = Schnurri-3 reporter inhibition in Clone20 osteoblasts. Clone20 osteoblast Shn3 3'UTR firefly luciferase, 24 h. inhibition, % at 12.5 µM. 0.52% of 360,000 active. AID 588674;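 active = mean inhibition of at least 75% with every replicate also reaching 75%; inconclusive = mean inhibition at least 75% but some replicate below; inactive = mean inhibition below 75%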;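 note: 0% = median of neutral control wells and 100% = pilot-screen positive control compound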
# PfHsp90 set2 = reduces growth (ATP signal) of yeast expressing P. falciparum Hsp90 | 0.32% of 310,000 active | S. cerevisiae expressing PfHsp90, BacTiter-Glo ATP, 48 h; yeast lacking PDR1 and PDR3 efflux regulators | inhibition, % at 9.4 µM | AID 504621;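 active = every replicate shows inhibition above about 80%, whatever the replicate mean, limit read from the data; inconclusive = mean inhibition reaches the set limit but some replicate falls short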;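 note: 0% = DMSO neutral controls and 100% = 20 µM radicicol positive controls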
# * marks the source's active call; other numbers are inactive results; ? = inconclusive; . = no result given. Sampled rows, rich in hits. Any-hit rate of the full collection: about 2.2%.
SMILES,CSC inhib,Beta cell apopt,Calb FLC,Shn3 inh set2,PfHsp90 set2
CCN(CC(=O)NC(C)(C)C)C(=O)c1ccccc1SCC(=O)NC1CCCCCCC1,23,15,0,12,-1
CCC1=NN2C(=N)/C(=C\c3cccn3-c3ccc(C)cc3C)C(=O)N=C2S1,50,4,?,-14,94*
O=C(O)C1CCN(C(=O)CSc2nnc3ccccn23)CC1,1,-7,.,8,0
Cc1c(N/N=C(\C#N)C(=O)c2ccccc2)c(=O)n(-c2ccccc2)n1C,.,.,0,89*,18
Cn1c(=O)c2c(n(C)c1=O)n(C)c(=O)n2C,.,.,.,4,.
COc1cc(/C=C(/C#N)c2ccccc2F)ccc1OCc1ccccc1,116*,-2,4,15,-16
CC(C)c1csc(CN2CCC(C(=O)Nc3cccc(-c4ccco4)c3)CC2)n1,.,.,.,29,.
Cc1ncc(CO)c(/C=N/NC(=O)c2cc3c(s2)CCCC3)c1O,72,88*,30,91*,-14
CN1/C(=C\C(=O)c2cncc(Br)c2)C(C)(C)c2ccccc21,0,101*,16,73,0
COc1cc(CC(=O)NCC(C)(C)N2CCOCC2)cc(OC)c1OC,3,-6,-7,-2,0
CC1CCC(C(C)C)C(OC(=O)Cn2c(-c3ccc(F)cc3)[n+](C)c3ccccc32)C1 (stereo not given),10,105*,.,72,5
CC(C)(C)c1ccc(C(=O)Nc2ccc(C(=O)NCc3cccnc3)cc2)cc1,3,113*,39,52,6
O=C(Nc1ccc(N2CCCCC2)cc1)c1ccc([N+](=O)[O-])o1,32,37,16,71,4
CC(C)c1ccc(NC(=O)c2snc3ccc(Cl)cc23)cc1,80*,-5,2,-81,-13
Cc1ccc(S(=O)(=O)Nc2cccc(S(=O)(=O)Nc3ccccc3C(=O)O)c2)c(C)c1,-6,4,.,0,-14
Cc1ccc(CNC(=O)CSCc2cccc(F)c2)cc1,-12,-4,94*,-23,.
CNc1ccccc1C(C)(C)c1cc(-c2cccc(Br)c2)no1,15,.,22,86*,-3
COc1ccc(-c2ccc([C@H]3[C@@H]4C=CCC[C@@]4(C)C(=O)N3Cc3ccccc3)c(F)c2)cc1,54,85*,-13,22,-5
Cc1conc1NC(c1cccs1)c1ccc2cccnc2c1O (stereo not given),101*,106*,87*,.,.
Cc1ccc(-c2nc(N/N=C/c3cccnc3)c3ccccc3n2)cc1,41,76*,-9,-15,17
OC(CNC1CCCC1)COc1ccc(-c2ccccc2)cc1 (stereo not given),.,-7,-15,3,-4
Cc1ccc(S(=O)(=O)NCC23C=CC(O2)C2C(=O)N(c4ccccc4)C(=O)C23)cc1 (stereo not given),-24,-4,-4,14,106*
O=C1NC(=O)/C(=C\c2ccc(Br)o2)S1,14,5,87*,10,-2
O=C(Nc1c(Cl)cccc1Cl)C1CCN(C(=O)c2cccs2)CC1,-5,5,-3,-12,9
Cc1csc(N/N=C/c2ccc([N+](=O)[O-])cc2)n1,0,7,47,-42,-9
SMILES,CSC inhib,Beta cell apopt,Calb FLC,Shn3 inh set2,PfHsp90 set2
CC[C@]1(c2ccccc2OC)ON(c2ccccc2C(F)(F)F)C1=O,59,87*,.,.,.
Cc1ccc(N2C(=O)[C@@H]3C(c4cccnc4)=NO[C@@H]3C2=O)c(C)c1,-14,-1,13,1,2
Cc1ccc(NC(=O)/C(Cl)=C/c2ccccc2)cc1C,16,0,-8,-37,-14
O=C(O/N=C/c1ccc(Br)cc1)c1ccc(F)cc1,-7,-1,-16,15,-18
Cc1cc(=O)[nH]c(NN=Cc2cc(Br)ccc2O)n1,.,.,.,74,-5
Cc1ccc(N2CC(O)(c3cccs3)[N+]3=C2CCCC3)cc1 (stereo not given),31,4,-18,80,.
C=C[C@]1(C)C=C2CC[C@H]3[C@@](C)(CCC[C@@]3(C)C(=O)O)[C@@H]2CC1,.,-4,.,-49,5
COc1ccc(C=C2C(=O)c3ccccc3C2=O)cc1O,-4,.,0,8,-18
CCc1ccc(C(=O)NNc2ccccc2F)cc1,37,-1,0,-24,25
Cc1cccc(NC(=O)CCN2CCCC(C)C2)c1 (stereo not given),-34,-8,2,-5,33
CS/C(=N\S(=O)(=O)c1cccs1)Nc1ccc(Br)cc1F,-11,7,101*,9,-26
O=C(NCc1nc2ccccc2[nH]1)C1=C[C@@H](C2CCCCC2)C[C@@H](OCc2ccc(CO)cc2)O1,2,106*,31,5,8
COc1cccc(/C=N/Nc2nc3ccccc3n3cnnc23)c1O,57,119*,-3,73,27
Cc1cccc(C)c1OCC(O)CN1CCc2ccccc2C1 (stereo not given),23,-5,-15,16,4
Cc1ccc2c(c1)C(=O)N1[C@H]3c4ccccc4OC[C@@H]3[C@H](c3ccccc3)[C@]1(C)C(=O)N2,14,-2,.,2,105*
O=C(Oc1c(CN2CCOCC2)cc(Cl)c2cccnc12)c1ccccc1Cl,20,22,100*,?,7
O=Nc1c(O)n(Cc2ccc(Cl)cc2Cl)c2ccccc12,113*,25,27,-14,6
CCOC(=O)c1cnc(-n2nc(C)cc2C)nc1Nc1ccc(OC)cc1,-4,4,?,20,-11
COCc1c(C(=O)NC(C)c2ccc(S(N)(=O)=O)cc2)oc2ccccc12 (stereo not given),-3,8,12,13,-21
Cc1cc(C(=O)CSc2nc(N)cc(N)n2)c(C)n1C1CC1,-13,0,-12,-3,-6
O=C(Nc1ccccc1C(=O)N1CCN(Cc2ccccc2)CC1)c1ccccc1,-12,-9,2,2,-9
CCOC(=O)Cc1csc(NC(=O)c2cc(=O)c3ccccc3o2)n1,3,3,6,-1,-7
COc1cc(C(=O)NC2CCN(Cc3nnnn3Cc3ccc(F)cc3)CC2)cc(OC)c1OC,-7,0,12,62,-24
COc1ccc(-c2c(-c3ccccc3OC)oc3ccccc23)cn1,22,0,.,-15,-1
O=C(Oc1cc2oc(=O)c3c(c2cc1Cl)CCCC3)c1cccs1,-9,-16,95*,-2,-4
COCCSc1nnc(NC(=O)CCS(=O)(=O)c2ccccc2)s1,21,-11,88*,-12,29
